Test results as given in PubChem BioAssay.
Activity calls are given as the source filed them. Unless noted, no rule for the calls is given here.

Assays:
[1] = resazurin metabolic signal in HepG2 cells – cell-based, resazurin fluorescence, 24 h, PK04 Diversity Set, profiling panel (AID 1172); conditions: HepG2 viability, higher = more signal
[2] = budding yeast growth changes without added modifier – OD600, strain BY4716, 24 h, basal condition, primary screen (AID 1173); conditions: S. cerevisiae BY4716 growth, OD600, 24 h; higher = more signal, called active from +8 up or from −8 down
[3] = viability profiling in MM1S myeloma cells – cell-based, resazurin fluorescence, basal, 24 h, PK04 Diversity Set, profiling panel (AID 1174); conditions: higher = more signal, called active from +8 up or from −8 down;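 also: MM1S multiple myeloma cell line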
[4] = target: Dihydroorotate dehydrogenase (quinone), mitochondrial (Plasmodium falciparum (isolate 3D7)) (UniProt Q08210); assay: inhibition of P. falciparum DHODH – biochemical, C-terminal His tag, absorbance 600 nm, primary screen (AID 1175); conditions: PfDHODH enzyme, DCIP absorbance 600 nm; higher = more signal, called active from +8 up or from −8 down;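 also: recombinant parasite enzyme with a five histidine tag at its C terminus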
[5] = inhibition of PAO1 biofilm formation – strain PAO1, LB-PBS medium, absorbance 600 nm, primary screen (AID 1176); conditions: P. aeruginosa PAO1 growth/biofilm, A600, 12 h; higher = more signal
[6] = growth modulation of vineyard yeast isolate – strain RM11-1a, OD600, basal, 24 h, primary screen (AID 1177);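 also: cultures grown under basal conditions with no added stressor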; conditions: S. cerevisiae RM11-1a growth, OD600, 24 h; higher = more signal, called active from +8 up or from −8 down
[7] = growth of efflux-deficient E. coli DRC39 – strain DRC39, OD650, 24 h, E. coli filamentation inducers, primary screen (AID 1178);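 also: growth measured as culture turbidity by optical density at 650 nm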; conditions: E. coli DRC39 acrAB, higher = more signal, called active from +8 up or from −8 down
[8] = growth of efflux-deficient E. coli DRC39 – strain DRC39, OD650, 48 h, E. coli filamentation inducers, primary screen (AID 1179);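 also: screen aims at cell division blockers that make cells filament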; conditions: E. coli DRC39 delta-acrAB growth, higher = more signal, called active from +8 up or from −8 down
[9] = viability profiling in RPMI8226 myeloma cells – cell-based, resazurin fluorescence, basal, 24 h, PK04 Diversity Set, profiling panel (AID 1180); conditions: higher = more signal;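 also: RPMI8826 multiple myeloma cell line at 5000 cells per well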
[10] = target: E3 ubiquitin-protein ligase XIAP (Homo sapiens) (UniProt P98170); assay: small molecules binding XIAP protein – biophysical, small-molecule microarray, fluorescence 635 nm, primary screen (AID 1181); conditions: higher = more signal;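 also: score merges 667 nm emission and signal to noise over triplicate slides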
[11] = system: XIP peptide (Xip251-270) binding; assay: XIP fragment 251-270 binding compounds – biochemical, small-molecule microarray, fluorescence 635/667 nm, 0.1 µg/mL protein, primary screen (AID 1182); conditions: fluorescent protein binding, 635 nm, higher = more signal, called active from +8 up or from −8 down
XIP peptide (Xip251-270) = assay: compounds binding XIP fragment 251-270 – biochemical, small-molecule microarray, fluorescence 635/667 nm, 0.5 µg/mL protein, primary screen (AID 1183); conditions: fluorescence 635 nm, higher = more signal
[12] = blood-stage malaria parasite viability loss – strain 3D7, DAPI fluorescence, 100 nL, primary screen (AID 1184);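 also: parasites grown inside human red blood cells in medium with human serum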; conditions: P. falciparum 3D7 growth, 3 d, higher = more signal
[13] = target: Homeobox protein Hox-A13 (Mus musculus) (UniProt Q62424); assay: disruptors of Hoxa13 oligonucleotide interaction – biochemical, fluorescence polarization, labeled oligonucleotide, primary screen (AID 1185); conditions: Hoxa13:DNA binding, 15 min, higher = more signal, called active from +8 up or from −8 down
[14] = blockers of DNA damage checkpoint Chk1 activation – imaging, HeLa, hydroxyurea, phospho-Chk1 antibody, percent positive cells, primary screen (AID 1186); conditions: hydroxyurea-induced phospho-Chk1 immunofluorescence imaging, higher = more signal
[15] = blockers of DNA damage checkpoint Chk1 activation – imaging, HeLa, hydroxyurea, phospho-Chk1 nuclear intensity, primary screen (AID 1187); conditions: hydroxyurea-induced phospho-Chk1 immunofluorescence imaging, higher = more signal

Chain of E3 ubiquitin-protein ligase XIAP (Homo sapiens) (P98170 whole entry, looked up, the tested form may be a part): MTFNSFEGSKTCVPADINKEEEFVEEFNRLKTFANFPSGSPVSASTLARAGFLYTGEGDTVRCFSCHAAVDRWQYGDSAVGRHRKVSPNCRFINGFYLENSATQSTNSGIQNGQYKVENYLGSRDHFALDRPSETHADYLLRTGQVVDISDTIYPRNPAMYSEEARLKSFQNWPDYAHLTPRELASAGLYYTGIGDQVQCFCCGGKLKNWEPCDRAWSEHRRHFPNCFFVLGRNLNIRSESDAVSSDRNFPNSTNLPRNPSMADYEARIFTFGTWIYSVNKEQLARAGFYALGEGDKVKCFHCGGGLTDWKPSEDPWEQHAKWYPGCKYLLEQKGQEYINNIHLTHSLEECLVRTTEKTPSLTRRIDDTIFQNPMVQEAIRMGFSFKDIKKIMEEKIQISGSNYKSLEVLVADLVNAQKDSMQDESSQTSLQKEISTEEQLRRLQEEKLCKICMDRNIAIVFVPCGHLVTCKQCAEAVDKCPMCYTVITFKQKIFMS
Chain of Dihydroorotate dehydrogenase (quinone), mitochondrial (Plasmodium falciparum (isolate 3D7)) (Q08210 whole entry, looked up): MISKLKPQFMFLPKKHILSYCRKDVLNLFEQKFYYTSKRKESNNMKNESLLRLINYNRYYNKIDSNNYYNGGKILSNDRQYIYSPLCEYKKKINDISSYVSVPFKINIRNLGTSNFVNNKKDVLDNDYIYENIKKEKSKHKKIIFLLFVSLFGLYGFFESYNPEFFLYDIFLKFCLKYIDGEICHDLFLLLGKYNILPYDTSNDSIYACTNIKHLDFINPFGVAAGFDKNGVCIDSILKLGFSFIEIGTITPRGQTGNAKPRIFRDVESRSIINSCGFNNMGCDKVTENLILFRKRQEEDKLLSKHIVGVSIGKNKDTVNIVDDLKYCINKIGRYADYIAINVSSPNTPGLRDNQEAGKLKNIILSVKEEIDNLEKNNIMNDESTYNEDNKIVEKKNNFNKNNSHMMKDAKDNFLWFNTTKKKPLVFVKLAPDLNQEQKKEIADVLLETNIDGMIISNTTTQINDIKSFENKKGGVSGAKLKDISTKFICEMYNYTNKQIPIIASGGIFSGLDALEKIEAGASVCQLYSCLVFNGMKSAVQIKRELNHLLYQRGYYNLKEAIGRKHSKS
Chain of Homeobox protein Hox-A13 (Mus musculus) (Q62424 whole entry, looked up): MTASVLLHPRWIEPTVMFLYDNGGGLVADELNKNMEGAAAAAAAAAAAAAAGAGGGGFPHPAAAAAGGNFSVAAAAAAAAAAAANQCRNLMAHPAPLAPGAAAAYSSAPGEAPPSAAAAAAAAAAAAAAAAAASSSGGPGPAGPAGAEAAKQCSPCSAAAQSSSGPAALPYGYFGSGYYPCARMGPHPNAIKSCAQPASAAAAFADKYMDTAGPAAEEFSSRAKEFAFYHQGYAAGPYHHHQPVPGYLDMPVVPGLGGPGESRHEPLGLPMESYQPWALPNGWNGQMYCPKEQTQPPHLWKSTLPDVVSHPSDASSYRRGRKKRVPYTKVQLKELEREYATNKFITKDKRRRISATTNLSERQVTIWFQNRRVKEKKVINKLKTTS

Row | Compound | z-score [1] | z-score [2] | z-score [3] | composite z-score [4] | z-score [5] | z-score [6] | z-score [7] | z-score [8] | z-score [9] | composite z-score [10] | composite z-score [11] | composite z-score (XIP peptide (Xip251-270)) | z-score [12] | z-score [13] | z-score [14] | z-score [15]
1 | COCCOC(=O)N1C(=O)[C@@]2(c3cc(C#CC4(O)CCCCCC4)ccc31)[C@H](c1ccccc1OCCO)N1[C@H](c3ccccc3)[C@H](c3ccccc3)OC(=O)[C@H]1[C@@H]2C(=O)N1CCN(c2ncccn2)CC1 | -0.645 | 1.61 (inactive) | -0.349 (inactive) | 0.122 (inactive) | 2.03 (inactive) | 2.39 (inactive) | 0.0296 (inactive) | 0.946 (inactive) | -0.874 | 0.0774 | -0.0186 (inactive) | 0.744 | -2.23 | -0.571 (inactive) | -0.353 (inactive) | -0.189 (inactive)
2 | COc1ccc(CCNC(=O)[C@@]2(Sc3ccc(C)cc3)CC(=O)N(C(C)C)[C@@H]2c2ccc(CO)cc2I)cc1 | 0.104 | -1.77 (inactive) | -1.63 (inactive) | 0.0834 (inactive) | 0.196 (inactive) | -0.894 (inactive) | -0.246 (inactive) | -0.126 (inactive) | -2.47 | 0.0374 | 0.427 (inactive) | 0.368 | -1.01 | -2.89 (inactive) | 0.332 (inactive) | 0.404 (inactive)
3 | COC(=O)[C@@]1(Cc2ccccc2)N=C(c2ccc(OCCCO)cc2)O[C@H]1c1ccccc1 | -0.882 | -2.46 (inactive) | -2.96 (inactive) | 1.14 (inactive) | 0.991 (inactive) | 1.47 (inactive) | 2.8 (inactive) | 0.608 (inactive) | -2.43 | 0.244 | 1.16 (inactive) | 0.743 | -1.92 | -4.38 (inactive) | -0.343 (inactive) | -0.094 (inactive)
4 | [N-]=[N+]=Nc1ccccc1[C@H]1OC(c2ccc(OCCCO)cc2)=N[C@@]1(CCS(=O)(=O)c1ccccc1)C(N)=O | -0.183 | -1.06 (inactive) | 0.952 (inactive) | 0.22 (inactive) | 0.897 (inactive) | -0.167 (inactive) | 0.981 (inactive) | -0.319 (inactive) | 0.187 | 0.291 | 1.21 (inactive) | 0.941 | -1.42 | -4.72 (inactive) | -0.23 (inactive) | 0.052 (inactive)
5 | NC(=O)NCC#Cc1ccc2c(c1)[C@]1(C(=O)N2)[C@H](c2ccc(O)cc2)N2[C@H](c3ccccc3)[C@H](c3ccccc3)OC(=O)[C@H]2[C@@H]1C(=O)O | 0.587 | 0.453 (inactive) | 0.277 (inactive) | -0.268 (inactive) | 0.237 (inactive) | 0.726 (inactive) | -0.338 (inactive) | -0.176 (inactive) | 0.772 | 0.0975 | -0.211 (inactive) | 0.157 | 0.431 | -5.27 (inactive) | 0.123 (inactive) | 0.094 (inactive)
6 | CN(C)C(=O)[C@]1(Cc2ccccc2N=[N+]=[N-])N=C(c2ccc(OCCCO)cc2)O[C@@H]1c1ccccc1N=[N+]=[N-] | -1.08 | -1.57 (inactive) | -2.65 (inactive) | -0.828 (inactive) | 0.438 (inactive) | 0.667 (inactive) | 1.01 (inactive) | 2.07 (inactive) | -3.87 | -0.178 | 1.31 (inactive) | 0.799 | -2.22 | -3.63 (inactive) | -1.13 (inactive) | -1.55 (inactive)
7 | CC(C)[Si](C#Cc1ccc(Oc2ccccc2)cc1)(O[Si](C#Cc1ccc(Oc2ccccc2)cc1)(C(C)C)C(C)C)C(C)C | 0.0013 | 1.95 (inactive) | 0.698 (inactive) | 0.936 (inactive) | -0.133 (inactive) | 1.88 (inactive) | 0.879 (inactive) | 0.3 (inactive) | 0.603 | -0.0009 | 0.467 (inactive) | -0.0968 | -1.37 | -2.37 (inactive) | -1.01 (inactive) | -0.556 (inactive)
8 | COc1ccc([Si](C)(C)[C@H]2[C@H](CC(=O)N3Cc4ccccc4C[C@H]3CO)O[C@@]3(C(=O)N(Cc4cccc(N5CCC5=O)c4)c4ccccc43)[C@@H]2C)cc1 | -0.774 | 0.472 (inactive) | -2.31 (inactive) | -2.72 (inactive) | 0.389 (inactive) | 2.58 (inactive) | 0.675 (inactive) | 0.398 (inactive) | -2.01 | -0.0393 | 0.177 (inactive) | 0.719 | -2.33 | -2.97 (inactive) | -0.227 (inactive) | -0.0325 (inactive)
9 | C=C(CCCC)/C(=C/C[C@H](OC(=O)c1ccncc1)c1ccccc1OCCO)c1cnc2ccccc2c1 | 0.381 | -0.0677 (inactive) | -1.07 (inactive) | -2.03 (inactive) | 1.23 (inactive) | -0.254 (inactive) | 0.133 (inactive) | 0.126 (inactive) | -0.64 | -0.252 | 0.8 (inactive) | 0.575 | -2.96 | -4.41 (inactive) | 0.618 (inactive) | 0.783 (inactive)
